{"source": "PubChem BioAssay (NCATS)", "note": "“And” between values parts separate entries of the source, which are not always exact repeats. Equal entries are not always repeated. Records with an inconclusive call do not appear. The source made the active and inactive calls. Calls come from the whole dose curve; as a rule, active = well fitted curve in the direction sought with a large enough effect; inconclusive = small, poorly fitted or top-dose-only effect, or another doubt; inactive = no such curve, though single readings can be large; an effect the other way counts as inactive or inconclusive. Potency is the fitted concentration of half-maximal effect."}
{"test": "Quantitative highthroughput screen to assess conditional lethalithy of SEM cells grown in RPMI1640 with unreated serum (RPMI+s) (AID 1963883); note: nearly all actives have a fitted effect of over 35% in size;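 for viability: 100% = DMSO wells and 0% = empty wells without cells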", "conditions": "SEM B-ALL cells, CellTiter-Glo viability, 48 h; series mostly up to 45.8 µM", "in_short": "(§1)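 Each medium arm—HPLM with 10% dialyzed FBS, or RPMI1640 with 5 mM glucose and 10% untreated or dialyzed FBS—was screened against an 11-point, 3-fold compound titration for 48 h at 37 °C, with CellTiter-Glo luminescence as endpoint.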"}
{"smiles": "CC(O)(CS(=O)(=O)c1ccc(F)cc1)C(=O)Nc1ccc(C#N)c(C(F)(F)F)c1", "note": "(stereo unspecified)", "Potency": "14.8 µM (active)"}
{"smiles": "C[C@@H]1[C@@H](CC(C[C@H]2O[C@@H]3O[C@]4(C)CC[C@@H]5[C@H](C)CC[C@@H]([C@H]2C)[C@@]35OO4)C[S+](=O)([O-])c2ccc(COC(=O)N(C)C)cc2)O[C@@H]2O[C@]3(C)CC[C@H]4[C@H](C)CC[C@@H]1[C@@]24OO3", "note": "(stereo partly specified)", "Potency": "0.418 µM (active)"}
{"smiles": "C1=C2CCCN[C@H]2[C@@H]2C[C@H]1[C@@H]1CCCCN1C2", "Potency": "inactive"}
{"test": "Quantitative highthroughput screen to assess conditional lethalithy of SEM cells grown in RPMI1640 with dialyzed fetal bovine serum (RPMI+ds) (AID 1963884); note: nearly all actives have a fitted effect of over 35% in size;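 for viability: 100% = DMSO control wells and 0% = empty wells without cells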", "conditions": "SEM B-ALL cells, RPMI+dialyzed FBS, CellTiter-Glo viability, 48 h; series mostly up to 45.8 µM", "in_short": "as §1"}
{"smiles": "C[C@@H]1[C@@H](CC(C[C@H]2O[C@@H]3O[C@]4(C)CC[C@@H]5[C@H](C)CC[C@@H]([C@H]2C)[C@@]35OO4)C[S+](=O)([O-])c2ccc(COC(=O)N(C)C)cc2)O[C@@H]2O[C@]3(C)CC[C@H]4[C@H](C)CC[C@@H]1[C@@]24OO3", "note": "(stereo partly specified)", "Potency": "0.418 µM (active)"}
{"smiles": "C[C@H]([C@H](O)CCC(C)(C)O)[C@H]1CC[C@@]2(O)C3=CC(=O)[C@@H]4C[C@@H](O)[C@@H](O)C[C@]4(C)[C@@H]3CC[C@]12C", "Potency": "inactive"}
{"smiles": "C1=C2CCCN[C@H]2[C@@H]2C[C@H]1[C@@H]1CCCCN1C2", "Potency": "inactive"}
{"test": "Cellular viability qHTS for adrenocortical cancer (ACC) cell line SW-13 (AID 1963989); note: nearly all actives have a fitted effect of over 65% in size;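 for activity (max response): cells grown in serum-free medium with ITS supplement; % is set by controls: 0 for no effect and ±100 for the full control effect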", "conditions": "SW-13 ACC cells viability, CellTiter-Glo, 48 h; activity (max response): hits give low values", "in_short": "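Luminescent ATP read-out (CellTiter-Glo, 20 min at room temperature) measured metabolically competent SW-13 cells after 48 h compound treatment. Final concentrations spanned up to 46 uM; bortezomib served as positive control.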"}
{"smiles": "CC(C)=CCN1CC[C@@]2(C)c3cc(O)ccc3C[C@@H]1[C@@H]2C", "Potency": "39.8 µM (active)"}
{"smiles": "C[C@]12CC[C@H]3[C@@H](CCC4=CC(=O)CC[C@@H]43)[C@@H]1CC[C@@H]2OC(=O)CCc1ccccc1", "activity (max response)": "-0.27% (inactive)"}
{"smiles": "Cc1sc2c(c1C)C(c1ccc(Cl)cc1)=NC(CC(N)=O)c1nnc(C)n1-2", "note": "(stereo unspecified)", "activity (max response)": "-21.6% (inactive)"}
{"smiles": "Cn1c(/C=C/CO)c(CO)c2c1C(=O)C=C(N1CC1)C2=O", "activity (max response)": "-6.24% (inactive)"}
{"smiles": "CN[C@@H]1C[C@H]2O[C@@](C)([C@@H]1OC)n1c3ccccc3c3c4c(c5c6ccccc6n2c5c31)C(=O)NC4", "Potency": "0.1 µM (active)"}
{"smiles": "S=C(SSC(=S)N1CCCCC1)N1CCCCC1", "activity (max response)": "-0.757% (inactive)"}
{"smiles": "C#C[C@]1(O)CC[C@H]2[C@@H]3CCC4=CC(=O)CC[C@]4(C)[C@H]3CC[C@@]21C", "activity (max response)": "3.93% (inactive)"}
{"smiles": "OC(c1ccccc1)(c1ccccc1)C1CCNCC1", "activity (max response)": "1.1% (inactive)"}
{"smiles": "ClCCCN1CCN(c2cccc(Cl)c2)CC1", "activity (max response)": "-6.01% (inactive)"}
{"smiles": "C/C(O)=C(\\C#N)C(=O)Nc1cc(Br)ccc1Br", "activity (max response)": "-6.51% (inactive)"}
{"smiles": "CN1CCc2cc(Cl)c(O)cc2[C@H]2c3ccccc3CC[C@@H]21", "activity (max response)": "-19.8% (inactive)"}
{"smiles": "CC(CC(C#N)(c1ccccc1)c1ccccc1)N(C)C", "note": "(stereo unspecified)", "activity (max response)": "-32% (inactive)"}
{"smiles": "CC1(C)CC/C(=C/c2ccc(Cl)cc2)C1(O)Cn1cncn1", "note": "(stereo unspecified)", "activity (max response)": "3.72% (inactive)"}
{"smiles": "CCN(CCO)CCn1c(Cc2ccccc2)nc2c1c(=O)n(C)c(=O)n2C", "activity (max response)": "7.74% (inactive)"}
{"smiles": "CCN(CC)Cc1nccn1-c1ccc([N+](=O)[O-])cc1C(=O)c1ccccc1Cl", "activity (max response)": "-3.26% (inactive)"}
{"smiles": "O=C(CBr)Nc1ccc(Cl)cc1C(=O)c1ccccc1F", "activity (max response)": "-3.92% (inactive)"}
{"smiles": "O=C1CN2CCOC2(c2ccccc2Cl)c2cc(Cl)ccc2N1", "note": "(stereo unspecified)", "activity (max response)": "-4.14% (inactive)"}
{"smiles": "CCOC(=O)c1cncn1C(C)c1ccccc1", "note": "(stereo unspecified)", "activity (max response)": "4.76% (inactive)"}
{"smiles": "Oc1ccc([C@H]2CNCc3c2ccc(O)c3O)cc1O", "activity (max response)": "-10.4% (inactive)"}
{"smiles": "CC(C)CC(N(C)C)C1(c2ccc(Cl)cc2)CCC1", "note": "(stereo unspecified)", "activity (max response)": "-12.4% (inactive)"}
{"smiles": "CC[C@]1(O)CC[C@H]2[C@@H]3CCC4=CCCC[C@@H]4[C@H]3CC[C@@]21C", "Potency": "3.66 µM (active)"}
{"smiles": "CC(C)=CCOc1c2occc2cc2ccc(=O)oc12", "activity (max response)": "-12.5% (inactive)"}
{"smiles": "COc1cc([C@@H]2c3cc4c(cc3[C@@H](O)C3COC(=O)C32)OCO4)cc(OC)c1O", "note": "(stereo partly specified)", "Potency": "0.316 µM (active)"}
{"smiles": "CCC(COC(=O)c1cc(OC)c(OC)c(OC)c1)(c1ccccc1)N(C)C", "note": "(stereo unspecified)", "activity (max response)": "-2.65% (inactive)"}
{"smiles": "Clc1ccc(CSC(Cn2ccnc2)c2ccc(Cl)cc2Cl)cc1", "note": "(stereo unspecified)", "Potency": "8.2 µM (active)"}
{"smiles": "O=S(=O)(O)C(F)(F)C(F)(F)C(F)(F)C(F)(F)F", "activity (max response)": "12.3% (inactive)"}
{"smiles": "C#C[C@]1(O)C=C[C@H]2[C@@H]3CCC4=CC(=O)CC[C@@H]4[C@H]3CC[C@@]21CC", "activity (max response)": "-4.27% (inactive) and 2.85% (inactive)"}
{"smiles": "O=C(Nc1ccccc1-c1ccc(Cl)cc1)c1cccnc1Cl", "activity (max response)": "-12.7% (inactive)"}
{"smiles": "CN1C(=S)CN=C(c2ccccc2)c2cc(Cl)ccc21", "activity (max response)": "-3.17% (inactive)"}
{"smiles": "CCOP(=O)(NC(C)C)Oc1ccc(SC)c(C)c1", "note": "(stereo unspecified)", "activity (max response)": "-12.8% (inactive)"}
{"smiles": "CN1C(=O)CN=C(c2ccccc2)c2cc(Cl)ccc21", "activity (max response)": "0.469% (inactive)"}
{"smiles": "Clc1ccc(C(c2ccc(Cl)cc2)C(Cl)(Cl)Cl)cc1", "activity (max response)": "4.08% (inactive)"}
{"smiles": "C[C@H]1[C@H](O)[C@@H](C)/C=C/C=C/CC/C=C/C=C/C=C/C=C/[C@H](O[C@@H]2O[C@H](C)[C@@H](O)[C@H](N)[C@@H]2O)C[C@@H]2O[C@](O)(C[C@@H](O)[C@H](O)CC[C@@H](O)C[C@@H](O)C[C@@H](O)CC(=O)O[C@H]1C)C[C@H](O)[C@H]2C(=O)O", "activity (max response)": "-20.1% (inactive)"}
{"smiles": "CCC(=O)O[C@H]1CC[C@H]2[C@@H]3CCC4=CC(=O)CC[C@]4(C)[C@H]3CC[C@]12C", "activity (max response)": "-15% (inactive)"}
{"smiles": "COC(=O)[C@]12CCC(C)(C)C[C@H]1[C@H]1C(=O)C=C3[C@@]4(C)C=C(C#N)C(=O)C(C)(C)[C@@H]4CC[C@@]3(C)[C@]1(C)CC2", "Potency": "6.31 µM (active)"}
